Measured values taken from the supplement of paper PMC10849652.
Of roughly 8,800 targets only a part is listed; those with a hit were picked by preference. About 0.5% of all pairs of compound and target were hits.

Assays:
Assay in all cases: log2 fold change, soluble protein after heating vs DMSO (PISA); higher = thermal stabilisation; K562 lysate, 10 uM; active = over 0.2 and 3.5 SD of the protein, either way, in both replicates (recomputed)
vemurafenib = compound: CCCS(=O)(=O)Nc1ccc(F)c(C(=O)c2c[nH]c3ncc(-c4ccc(Cl)cc4)cc23)c1F [vemurafenib]
Outline: (§1)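 To prepare the extract, K562 pellets were dounce-homogenised in PBS pH 7.4 with 1 mM MgCl2, giving crude material at 1 mg/mL protein. This was treated with 10 μM compound for 30 min, then heated in aliquots for 3 min over 48°C-58°C before pooling and addition of NP-40 to 0.5% at 4°C. Centrifugation at 21,000xg for 90 min left soluble protein in the supernatant, which TMTpro 16plex LC-MS/MS quantified with equalised channel sums. Results are log-two fold changes in thermal stability compared with solvent controls, from duplicates.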

[1] = compound: CCCS(=O)(=O)Nc1ccc(F)c(C(=O)c2c[nH]c3ncc(Cl)cc23)c1F
Outline: as §1

barasertib = compound: CCN(CCCOc1ccc2c(Nc3cc(CC(=O)Nc4cccc(F)c4)[nH]n3)ncnc2c1)CCOP(=O)(O)O [barasertib]
Outline: as §1

[2] = compound: CC[C@@H]1C(=O)N(C)c2cnc(Nc3ccc(C(=O)NC4CCN(C)CC4)cc3OC)nc2N1C1CCCC1
Outline: as §1

volasertib = compound: CC[C@@H]1C(=O)N(C)c2cnc(Nc3ccc(C(=O)N[C@H]4CC[C@H](N5CCN(CC6CC6)CC5)CC4)cc3OC)nc2N1C(C)C [volasertib]
Outline: as §1

[3] = compound: CCn1c(C(=O)N(C2CC2)C2CC2)cc2c3c(ncn3C)c(Nc3cc(C)n(C)n3)nc21
Outline: as §1

[4] = compound: CCn1cc(-c2ccnc3[nH]c(-c4cccc(CN(C)C)c4)cc23)c(-c2ccc(NC(=O)N(C)C)cc2)n1
Outline: as §1

[5] = compound: CN1CCC(CNc2ccc3ncc(-c4cccc(OC(F)(F)F)c4)n3n2)CC1
Outline: as §1

saracatinib = compound: CN1CCN(CCOc2cc(OC3CCOCC3)c3c(Nc4c(Cl)ccc5c4OCO5)ncnc3c2)CC1 [saracatinib]
Outline: as §1

sotrastaurin = compound: CN1CCN(c2nc(C3=C(c4c[nH]c5ccccc45)C(=O)NC3=O)c3ccccc3n2)CC1 [sotrastaurin]
Outline: as §1

alvocidib = compound: CN1CC[C@H](c2c(O)cc(O)c3c(=O)cc(-c4ccccc4Cl)oc23)[C@H](O)C1 [alvocidib]
Outline: as §1

Tubastatin A = compound: CN1CCc2c(c3ccccc3n2Cc2ccc(C(=O)NO)cc2)C1 [Tubastatin A]
Outline: as §1

[6] = compound: CNC(=O)C1=CC=CC=C1NC2=NC(=NC=C2Cl)NC3=C(C=C(C=C3)N4CCOCC4)OC
Outline: as §1

defactinib = compound: CNC(=O)c1ccc(Nc2ncc(C(F)(F)F)c(NCc3nccnc3N(C)S(C)(=O)=O)n2)cc1 [defactinib]
Outline: as §1

[7] = compound: CNc1nc(-c2ccc3c(N)n[nH]c3c2)cc(N2C[C@@H](C(=O)NC3CCCCC3)CC[C@H]2C)n1
Outline: as §1

encorafenib = compound: COC(=O)N[C@@H](C)CNc1nccc(-c2cn(C(C)C)nc2-c2cc(Cl)cc(NS(C)(=O)=O)c2F)n1 [encorafenib]
Outline: as §1

[8] = compound: COC(=O)[C@H](CCSC)NC(=O)C1=C(C=C(C=C1)NC[C@H](CS)N)C2=CC=CC=C2
Outline: as §1

alisertib = compound: COc1cc(Nc2ncc3c(n2)-c2ccc(Cl)cc2C(c2c(F)cccc2OC)=NC3)ccc1C(=O)O [alisertib]
Outline: as §1

[9] = compound: COc1cc2nc(-c3cc(F)ccc3O)nc(N[C@@H]3CNC[C@H]3C(C)(C)O)c2cc1OC
Outline: as §1

gefitinib = compound: COc1cc2ncnc(Nc3ccc(F)c(Cl)c3)c2cc1OCCCN1CCOCC1 [gefitinib]
Outline: as §1

Measured: log2 fold change

ALDH1B1 (UniProt P30837)
Sequence of UniProt P30837 (P30837 whole entry, looked up): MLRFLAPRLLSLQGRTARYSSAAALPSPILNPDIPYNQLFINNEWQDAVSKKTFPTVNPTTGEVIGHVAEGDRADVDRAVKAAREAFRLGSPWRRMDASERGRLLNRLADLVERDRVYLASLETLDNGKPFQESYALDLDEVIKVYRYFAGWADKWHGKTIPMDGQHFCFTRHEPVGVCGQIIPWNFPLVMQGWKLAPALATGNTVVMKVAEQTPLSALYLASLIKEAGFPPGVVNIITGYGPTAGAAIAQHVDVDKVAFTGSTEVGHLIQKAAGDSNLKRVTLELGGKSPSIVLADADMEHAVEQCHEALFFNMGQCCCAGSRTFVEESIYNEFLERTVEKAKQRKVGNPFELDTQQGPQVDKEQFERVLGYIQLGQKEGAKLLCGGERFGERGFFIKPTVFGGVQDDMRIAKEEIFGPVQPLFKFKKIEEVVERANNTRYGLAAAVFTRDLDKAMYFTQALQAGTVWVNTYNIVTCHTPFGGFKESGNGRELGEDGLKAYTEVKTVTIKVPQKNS
active: [6] 0.233
inactive: vemurafenib 0.008 | [1] 0.017 | barasertib -0.022 | [2] 0.029 | volasertib -0.013 | [3] -0.062 | [4] -0.015 | [5] 0.108 | saracatinib 0.011 | sotrastaurin 0.022 | alvocidib 0.168 | Tubastatin A 0.01 | defactinib -0.029 | [7] 0.007 | encorafenib -0.008 | [8] 0.127 | alisertib -0.002 | [9] 0.006 | gefitinib -0.026

AMDHD2 isoform 3 (UniProt Q9Y303)
inactive: vemurafenib 0.009 | [1] 0.019 | barasertib -0.021 | [2] 0.003 | volasertib 0.015 | [3] -0.024 | [4] -0.031 | [5] 0.005 | saracatinib -0.007 | sotrastaurin 0.019 | alvocidib -0.016 | Tubastatin A 0 | [6] 0.018 | defactinib 0.014 | [7] 0.018 | encorafenib -0.028 | [8] 0.1 | alisertib 0.023 | [9] -0.013 | gefitinib 0.034

ARAF (UniProt P10398)
Sequence of UniProt P10398 (P10398 whole entry, looked up): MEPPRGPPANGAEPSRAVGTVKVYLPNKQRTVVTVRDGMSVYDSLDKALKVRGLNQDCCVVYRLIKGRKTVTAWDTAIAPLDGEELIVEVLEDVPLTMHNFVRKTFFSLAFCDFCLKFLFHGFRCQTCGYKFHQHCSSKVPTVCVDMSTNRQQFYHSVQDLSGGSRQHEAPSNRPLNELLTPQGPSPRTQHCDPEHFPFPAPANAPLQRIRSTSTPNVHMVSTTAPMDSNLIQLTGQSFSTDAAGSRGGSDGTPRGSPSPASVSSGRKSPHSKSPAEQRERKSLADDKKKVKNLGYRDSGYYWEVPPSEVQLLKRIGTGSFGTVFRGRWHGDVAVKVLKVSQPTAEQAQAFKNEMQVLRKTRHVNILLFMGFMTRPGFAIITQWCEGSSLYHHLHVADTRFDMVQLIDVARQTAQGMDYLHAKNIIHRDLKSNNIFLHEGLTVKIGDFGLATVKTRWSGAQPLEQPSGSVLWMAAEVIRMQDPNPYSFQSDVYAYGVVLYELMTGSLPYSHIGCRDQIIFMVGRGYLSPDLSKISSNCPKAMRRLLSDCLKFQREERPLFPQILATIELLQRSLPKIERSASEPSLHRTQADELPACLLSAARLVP
inactive: [1] 0.058 | barasertib 0.015 | [2] -0.069 | volasertib -0.038 | [3] -0.015 | [4] 0.042 | [5] 0 | saracatinib 0.005 | sotrastaurin 0.002 | alvocidib 0.036 | Tubastatin A -0.08 | [6] 0.019 | defactinib -0.039 | [7] -0.105 | [8] 0.093 | alisertib -0.048 | [9] 0.007 | gefitinib 0.019
active: vemurafenib 0.411 | encorafenib 0.307

ABHD17A isoform 2 (UniProt Q96GS6)
inactive: vemurafenib -0.007 | [1] -0.08 | barasertib 0.007 | [2] 0.036 | volasertib 0.012 | [3] 0.022 | [4] 0.001 | [5] 0.013 | saracatinib -0.027 | sotrastaurin -0.05 | alvocidib -0.025 | Tubastatin A 0.023 | [6] -0.025 | defactinib -0.009 | [7] 0.01 | encorafenib -0.009 | [8] -0.222 | alisertib -0.12 | [9] 0.04 | gefitinib 0.044

AMMECR1 (UniProt Q9Y4X0)
Sequence of UniProt Q9Y4X0 (Q9Y4X0 whole entry, looked up): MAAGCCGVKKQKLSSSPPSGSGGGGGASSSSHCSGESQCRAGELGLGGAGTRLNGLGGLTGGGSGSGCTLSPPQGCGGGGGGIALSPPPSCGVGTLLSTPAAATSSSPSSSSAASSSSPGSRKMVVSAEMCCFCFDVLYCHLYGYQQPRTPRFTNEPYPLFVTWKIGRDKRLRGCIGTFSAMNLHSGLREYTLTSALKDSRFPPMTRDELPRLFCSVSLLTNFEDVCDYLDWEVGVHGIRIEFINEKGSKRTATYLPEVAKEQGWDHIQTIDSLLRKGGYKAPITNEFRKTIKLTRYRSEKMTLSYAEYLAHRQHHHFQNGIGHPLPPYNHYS
inactive: vemurafenib 0.067 | [1] 0 | barasertib 0.008 | [2] -0.019 | volasertib -0.03 | [3] -0.026 | [4] -0.012 | [5] 0.032 | saracatinib 0 | sotrastaurin 0.008 | alvocidib -0.014 | Tubastatin A 0.022 | [6] 0.02 | defactinib 0.02 | [7] 0.003 | encorafenib 0.02 | [8] -0.01 | alisertib -0.031 | [9] 0.011 | gefitinib -0.019

APOB (UniProt P04114)
active: [4] -0.224
inactive: vemurafenib -0.006 | [1] 0.039 | barasertib 0.03 | [2] -0.009 | volasertib 0.026 | [3] -0.189 | [5] 0.092 | saracatinib 0.029 | sotrastaurin 0.024 | alvocidib -0.078 | Tubastatin A 0.099 | [6] -0.021 | defactinib -0.04 | [7] 0.264 | encorafenib -0.008 | [8] 0.003 | alisertib -0.024 | [9] 0.023 | gefitinib 0.014

ANP32E (UniProt Q9BTT0)
Sequence of UniProt Q9BTT0 (Q9BTT0 whole entry, looked up): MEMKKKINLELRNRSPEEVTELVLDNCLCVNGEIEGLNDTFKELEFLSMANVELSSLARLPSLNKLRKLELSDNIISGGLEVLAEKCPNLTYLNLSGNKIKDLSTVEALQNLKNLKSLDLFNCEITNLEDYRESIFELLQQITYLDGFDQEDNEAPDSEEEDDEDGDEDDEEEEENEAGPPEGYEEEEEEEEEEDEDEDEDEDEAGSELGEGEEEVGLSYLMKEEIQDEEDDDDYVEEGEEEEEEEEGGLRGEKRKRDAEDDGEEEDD
inactive: vemurafenib -0.012 | [1] 0.004 | barasertib -0.064 | [2] 0.059 | volasertib -0.001 | [3] -0.011 | [4] -0.058 | [5] 0.024 | saracatinib 0.028 | sotrastaurin -0.023 | alvocidib 0 | Tubastatin A 0.079 | [6] -0.007 | defactinib -0.018 | [7] 0.056 | encorafenib -0.037 | [8] -0.008 | alisertib -0.019 | [9] 0.007 | gefitinib -0.061

AKR1B1 (UniProt P15121)
inactive: vemurafenib 0.006 | [1] 0.024 | barasertib 0.02 | [2] 0.072 | volasertib -0.015 | [3] 0.008 | [4] -0.054 | [5] 0.116 | saracatinib 0.065 | sotrastaurin -0.012 | alvocidib 0.033 | Tubastatin A 0.023 | [6] -0.003 | defactinib -0.01 | [7] -0.072 | encorafenib 0.019 | [8] 0.009 | alisertib 0.015 | [9] -0.008 | gefitinib -0.016

AK2 (UniProt P54819)
inactive: vemurafenib 0.014 | [1] 0.062 | barasertib -0.013 | [2] 0.029 | volasertib 0.013 | [3] -0.009 | [4] 0.119 | [5] -0.008 | saracatinib -0.015 | sotrastaurin -0.038 | alvocidib -0.003 | Tubastatin A 0.05 | [6] -0.019 | defactinib 0.016 | [7] 0.033 | encorafenib -0.025 | [8] -0.018 | alisertib 0.008 | [9] -0.025 | gefitinib 0.019

ASCC2 (UniProt Q9H1I8)
Sequence of UniProt Q9H1I8 (Q9H1I8 whole entry, looked up): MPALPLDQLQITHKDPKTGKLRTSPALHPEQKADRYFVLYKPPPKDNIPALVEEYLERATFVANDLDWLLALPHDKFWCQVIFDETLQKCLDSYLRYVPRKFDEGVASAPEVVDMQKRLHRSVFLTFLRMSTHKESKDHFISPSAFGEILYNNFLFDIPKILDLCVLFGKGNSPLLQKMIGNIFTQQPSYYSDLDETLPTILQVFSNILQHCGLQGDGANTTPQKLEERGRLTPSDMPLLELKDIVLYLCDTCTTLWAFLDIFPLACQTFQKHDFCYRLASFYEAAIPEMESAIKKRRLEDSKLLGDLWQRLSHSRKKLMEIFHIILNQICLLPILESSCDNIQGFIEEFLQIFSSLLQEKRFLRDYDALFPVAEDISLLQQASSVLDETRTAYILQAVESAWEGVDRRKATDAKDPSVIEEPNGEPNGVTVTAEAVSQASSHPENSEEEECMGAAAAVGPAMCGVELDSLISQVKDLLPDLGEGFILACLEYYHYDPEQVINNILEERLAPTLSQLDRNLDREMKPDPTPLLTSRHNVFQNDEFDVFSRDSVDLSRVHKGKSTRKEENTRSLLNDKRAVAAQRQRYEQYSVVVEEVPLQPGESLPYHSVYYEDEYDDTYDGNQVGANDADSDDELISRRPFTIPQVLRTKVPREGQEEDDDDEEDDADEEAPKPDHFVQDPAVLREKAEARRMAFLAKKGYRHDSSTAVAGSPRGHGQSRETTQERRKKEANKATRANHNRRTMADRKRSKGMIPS
inactive: vemurafenib 0.037 | [1] 0.069 | barasertib 0.025 | [2] -0.054 | volasertib -0.024 | [3] 0.007 | [4] 0.051 | [5] -0.103 | saracatinib 0.04 | sotrastaurin 0.027 | alvocidib -0.009 | Tubastatin A -0.105 | [6] 0.002 | defactinib 0 | [7] -0.003 | encorafenib 0.007 | [8] 0.037 | alisertib -0.014 | [9] 0.016 | gefitinib -0.057

ARGLU1 (UniProt Q9NWB6)
Sequence of UniProt Q9NWB6 (Q9NWB6 whole entry, looked up): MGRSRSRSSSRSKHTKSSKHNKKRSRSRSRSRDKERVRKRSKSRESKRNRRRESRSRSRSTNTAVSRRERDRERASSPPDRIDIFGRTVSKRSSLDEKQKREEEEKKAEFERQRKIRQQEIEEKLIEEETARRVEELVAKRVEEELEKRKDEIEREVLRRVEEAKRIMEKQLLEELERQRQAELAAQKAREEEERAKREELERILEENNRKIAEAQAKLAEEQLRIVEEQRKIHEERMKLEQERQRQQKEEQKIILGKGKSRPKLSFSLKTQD
inactive: vemurafenib -0.013 | [1] 0.027 | barasertib -0.043 | [2] 0.001 | volasertib 0.027 | [3] -0.035 | [4] 0.073 | [5] -0.02 | saracatinib 0.047 | sotrastaurin -0.019 | alvocidib -0.119 | Tubastatin A 0.018 | [6] -0.056 | defactinib -0.049 | [7] 0.01 | encorafenib 0.012 | [8] -0.039 | alisertib -0.006 | [9] 0.012 | gefitinib 0.006

ARHGAP25 isoform 4 (UniProt P42331)
Sequence of UniProt P42331 (P42331 whole entry, looked up): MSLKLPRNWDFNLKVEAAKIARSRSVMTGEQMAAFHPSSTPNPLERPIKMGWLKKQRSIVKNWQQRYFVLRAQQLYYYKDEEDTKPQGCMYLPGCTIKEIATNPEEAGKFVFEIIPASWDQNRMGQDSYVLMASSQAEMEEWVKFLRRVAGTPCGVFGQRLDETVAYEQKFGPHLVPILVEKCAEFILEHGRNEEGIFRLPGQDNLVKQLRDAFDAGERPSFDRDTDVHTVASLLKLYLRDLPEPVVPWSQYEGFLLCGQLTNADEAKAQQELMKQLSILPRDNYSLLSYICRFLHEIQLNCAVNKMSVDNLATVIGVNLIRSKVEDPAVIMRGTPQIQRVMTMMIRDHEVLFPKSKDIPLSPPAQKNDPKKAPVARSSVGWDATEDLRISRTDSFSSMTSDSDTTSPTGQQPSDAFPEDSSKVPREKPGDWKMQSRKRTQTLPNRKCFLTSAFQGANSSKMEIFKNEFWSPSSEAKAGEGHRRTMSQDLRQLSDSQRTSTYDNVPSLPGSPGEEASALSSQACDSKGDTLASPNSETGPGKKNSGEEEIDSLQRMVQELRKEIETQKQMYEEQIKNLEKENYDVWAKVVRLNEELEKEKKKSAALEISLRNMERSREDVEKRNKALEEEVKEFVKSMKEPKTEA
inactive: vemurafenib 0.021 | [1] 0.049 | barasertib 0.081 | [2] -0.045 | volasertib -0.029 | [3] -0.032 | [4] -0.012 | [5] 0.019 | saracatinib -0.034 | sotrastaurin 0.043 | alvocidib -0.032 | Tubastatin A -0.122 | [6] 0.04 | defactinib 0.055 | [7] 0.054 | encorafenib -0.009 | [8] 0.038 | alisertib 0.012 | [9] -0.004 | gefitinib -0.009

ARL1 (UniProt P40616)
Sequence of UniProt P40616 (P40616 whole entry, looked up): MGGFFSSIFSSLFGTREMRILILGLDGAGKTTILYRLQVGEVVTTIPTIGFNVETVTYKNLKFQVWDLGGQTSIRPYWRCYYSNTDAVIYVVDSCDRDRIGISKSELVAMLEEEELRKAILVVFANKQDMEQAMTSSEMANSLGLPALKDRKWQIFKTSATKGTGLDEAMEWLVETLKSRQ
active: [8] -0.293
inactive: vemurafenib 0.046 | [1] 0.007 | barasertib -0.031 | [2] 0.03 | volasertib -0.066 | [3] -0.04 | [4] -0.101 | [5] -0.005 | saracatinib -0.005 | sotrastaurin 0.042 | alvocidib -0.017 | Tubastatin A -0.025 | [6] 0.079 | defactinib 0.001 | [7] 0.088 | encorafenib 0.111 | alisertib 0.081 | [9] 0.053 | gefitinib 0.057

ASB6 (UniProt Q9NWX5)
inactive: vemurafenib -0.249 | [1] -0.039 | barasertib 0.109 | volasertib -0.026 | [3] -0.002 | [4] 0.182 | [5] 0.075 | saracatinib -0.05 | sotrastaurin -0.01 | alvocidib 0.097 | Tubastatin A 0.014 | [6] -0.006 | defactinib 0.019 | [7] 0.099 | encorafenib -0.1 | [8] 0.174 | alisertib -0.001 | [9] 0.073 | gefitinib -0.046
active: [2] 0.651

AKAP8 (UniProt O43823)
inactive: vemurafenib 0.006 | [1] 0.044 | barasertib 0.056 | [2] -0.009 | volasertib -0.03 | [3] -0.013 | [4] -0.056 | [5] 0.044 | saracatinib 0.075 | sotrastaurin 0.008 | alvocidib -0.031 | Tubastatin A -0.038 | [6] -0.059 | defactinib -0.001 | [7] -0.073 | encorafenib 0.072 | [8] -0.098 | alisertib 0.02 | [9] 0.058 | gefitinib -0.042

AFF1 isoform 2 (UniProt P51825)
Sequence of UniProt P51825 (P51825 whole entry, looked up): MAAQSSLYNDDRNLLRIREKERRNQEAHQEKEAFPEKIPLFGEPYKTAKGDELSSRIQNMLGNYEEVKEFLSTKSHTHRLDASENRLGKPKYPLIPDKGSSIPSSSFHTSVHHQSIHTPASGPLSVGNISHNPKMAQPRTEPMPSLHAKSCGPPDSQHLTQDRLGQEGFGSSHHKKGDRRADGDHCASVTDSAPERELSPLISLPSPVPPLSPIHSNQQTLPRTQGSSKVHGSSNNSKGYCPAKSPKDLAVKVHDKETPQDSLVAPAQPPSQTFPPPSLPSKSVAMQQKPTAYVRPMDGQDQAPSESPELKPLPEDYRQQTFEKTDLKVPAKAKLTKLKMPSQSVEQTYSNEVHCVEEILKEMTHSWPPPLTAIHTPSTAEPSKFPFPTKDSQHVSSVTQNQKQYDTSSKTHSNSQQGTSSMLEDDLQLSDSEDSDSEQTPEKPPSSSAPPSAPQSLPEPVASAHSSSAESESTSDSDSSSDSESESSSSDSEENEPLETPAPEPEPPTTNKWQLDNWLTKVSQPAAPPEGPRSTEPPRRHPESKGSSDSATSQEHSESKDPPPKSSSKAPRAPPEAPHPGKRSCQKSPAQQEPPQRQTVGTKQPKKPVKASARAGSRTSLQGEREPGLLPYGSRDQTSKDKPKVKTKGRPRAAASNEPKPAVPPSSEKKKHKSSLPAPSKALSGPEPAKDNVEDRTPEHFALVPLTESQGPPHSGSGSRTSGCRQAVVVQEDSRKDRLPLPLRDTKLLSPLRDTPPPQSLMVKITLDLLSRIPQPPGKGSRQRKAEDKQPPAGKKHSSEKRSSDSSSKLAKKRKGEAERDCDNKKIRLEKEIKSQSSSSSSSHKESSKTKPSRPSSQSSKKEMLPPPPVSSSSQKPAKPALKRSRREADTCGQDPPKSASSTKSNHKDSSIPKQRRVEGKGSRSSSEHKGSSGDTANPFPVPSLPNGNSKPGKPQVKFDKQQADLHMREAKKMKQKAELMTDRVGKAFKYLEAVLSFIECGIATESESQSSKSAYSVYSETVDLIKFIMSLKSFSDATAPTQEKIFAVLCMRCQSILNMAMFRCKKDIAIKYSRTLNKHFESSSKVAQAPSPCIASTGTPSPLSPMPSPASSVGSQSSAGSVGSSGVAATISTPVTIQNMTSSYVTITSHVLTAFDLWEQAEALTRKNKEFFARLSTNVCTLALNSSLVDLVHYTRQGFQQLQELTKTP
inactive: vemurafenib -0.059 | [1] 0.007 | barasertib 0.033 | [2] 0.068 | volasertib -0.043 | [3] -0.023 | [4] -0.307 | [5] 0.125 | saracatinib -0.015 | sotrastaurin 0.029 | alvocidib -0.157 | Tubastatin A 0.052 | [6] 0.076 | defactinib 0.083 | [7] 0.004 | encorafenib -0.001 | [8] -0.033 | alisertib -0.043 | [9] 0.157 | gefitinib -0.323
